Test [1] in a line: optical density shifts of acrAB sulA E. coli – strain DRC41, OD650, 48 h, E. coli filamentation inducer project, primary screen (AID 1152).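 Note: E. coli MC1000 strain DRC41 lacking acrAB efflux pump and sulA.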 Conditions: higher = more signal, called active from +8 up or from −8 down.
The nature of test [2]: probe aLefty1 binding on compound microarray – biochemical, small-molecule microarray, 635/667 nm fluorescence, primary screen (AID 1153).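 Note: score merges spot fluorescence with signal-to-noise ratio from the scanned slide images.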 Conditions: higher = more signal.
Test [3] in a line: plasmodial surface anion channel blockers, osmotic lysis – cell-based, P. falciparum Indochina, OD700, 1 h, primary screen (AID 1154). Particulars: P. falciparum Indochina infected RBC osmotic lysis, higher = more signal, called active from +8 up or from −8 down.
A short description of test [4]: plasmodial surface anion channel blockers, osmotic lysis – cell-based, P. falciparum Indochina, OD700, 2 h, primary screen (AID 1155).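 Note: lysis reports solute entry through the parasite surface anion channel PSAC.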 Particulars: P. falciparum Indochina infected erythrocytes, higher = more signal, called active from +8 up or from −8 down.
The nature of test [5]: changes in parasitized red cell lysis, either direction – P. falciparum Indochina, OD700, 3 h, PSAC antagonist project, primary screen (AID 1156). Conditions: P. falciparum-infected erythrocytes, osmotic lysis, higher = more signal, called active from +8 up or from −8 down.
Test [6] is described as follows: plasmodial surface anion channel blockers, osmotic lysis – cell-based, P. falciparum Indochina, OD700, 18 h, primary screen (AID 1157). Particulars: P. falciparum Indochina infected erythrocytes, osmotic lysis OD700, 18 h; higher = more signal, called active from +8 up or from −8 down.
Test [7] in a line: S6 kinase pathway phospho-S6 level changes – cell-based, A549, cytoblot, luminescence, serum-stimulated, primary screen (AID 1158).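 Note: serum-stimulated A549 lung adenocarcinoma cells; signal is phosphorylated S6 detected by cytoblot immunostaining with HRP secondary.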 Particulars: 5 h, higher = more signal.
Test [8] concerns the target NADPH oxidase 2 (Homo sapiens) (UniProt P04839). In words: compounds shifting NOX2 Amplex Red fluorescence – cell-based, HEK293-NOX2, PMA-stimulated, NOX inhibitor project, primary screen (AID 1159). Note: test concentration not given here. Particulars: 45 min, higher = more signal, called active from +8 up or from −8 down.
Test [9] concerns the target NADPH oxidase 4 (Homo sapiens) (UniProt Q9NPH5). In words: compounds shifting NOX4 Amplex Red fluorescence – cell-based, HEK293-NOX4, tetracycline-induced, NOX inhibitor project, primary screen (AID 1160). Conditions: HEK293-NOX4, Amplex Red H2O2 fluorescence, 45 min; higher = more signal, called active from +8 up or from −8 down.
Test [10] deals with NADPH oxidase 5 (Homo sapiens) (UniProt Q96PH1). The experiment in a line: compounds shifting NOX5 Amplex Red fluorescence – cell-based, HEK293-NOX5, NOX inhibitor project, primary screen (AID 1161). Conditions: HEK293-NOX5, ionomycin, 45 min, higher = more signal.
Chain of NADPH oxidase 5 (Homo sapiens) (Q96PH1 whole entry, looked up): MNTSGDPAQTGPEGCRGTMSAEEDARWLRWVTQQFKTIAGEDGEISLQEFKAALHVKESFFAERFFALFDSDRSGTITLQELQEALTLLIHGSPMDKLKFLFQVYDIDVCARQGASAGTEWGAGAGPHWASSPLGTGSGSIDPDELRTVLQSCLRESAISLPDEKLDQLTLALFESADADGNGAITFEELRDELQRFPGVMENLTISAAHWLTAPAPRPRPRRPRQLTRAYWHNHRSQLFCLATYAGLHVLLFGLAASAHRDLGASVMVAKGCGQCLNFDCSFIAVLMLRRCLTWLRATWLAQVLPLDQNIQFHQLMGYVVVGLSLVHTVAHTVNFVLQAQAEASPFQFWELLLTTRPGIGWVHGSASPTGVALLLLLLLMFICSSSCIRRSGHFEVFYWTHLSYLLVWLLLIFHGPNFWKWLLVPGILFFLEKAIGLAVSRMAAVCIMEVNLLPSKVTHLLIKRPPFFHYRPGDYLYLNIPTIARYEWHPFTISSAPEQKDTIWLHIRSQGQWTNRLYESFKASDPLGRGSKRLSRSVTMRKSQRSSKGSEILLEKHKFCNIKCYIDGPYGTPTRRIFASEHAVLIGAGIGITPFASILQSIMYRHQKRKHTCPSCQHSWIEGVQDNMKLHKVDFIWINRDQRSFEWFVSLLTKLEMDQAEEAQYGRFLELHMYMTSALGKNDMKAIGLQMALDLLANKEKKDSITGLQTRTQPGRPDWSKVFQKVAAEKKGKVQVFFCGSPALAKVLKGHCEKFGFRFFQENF

Activity calls are given as the source filed them.

Chain of NADPH oxidase 2 (Homo sapiens) (P04839 whole entry, looked up): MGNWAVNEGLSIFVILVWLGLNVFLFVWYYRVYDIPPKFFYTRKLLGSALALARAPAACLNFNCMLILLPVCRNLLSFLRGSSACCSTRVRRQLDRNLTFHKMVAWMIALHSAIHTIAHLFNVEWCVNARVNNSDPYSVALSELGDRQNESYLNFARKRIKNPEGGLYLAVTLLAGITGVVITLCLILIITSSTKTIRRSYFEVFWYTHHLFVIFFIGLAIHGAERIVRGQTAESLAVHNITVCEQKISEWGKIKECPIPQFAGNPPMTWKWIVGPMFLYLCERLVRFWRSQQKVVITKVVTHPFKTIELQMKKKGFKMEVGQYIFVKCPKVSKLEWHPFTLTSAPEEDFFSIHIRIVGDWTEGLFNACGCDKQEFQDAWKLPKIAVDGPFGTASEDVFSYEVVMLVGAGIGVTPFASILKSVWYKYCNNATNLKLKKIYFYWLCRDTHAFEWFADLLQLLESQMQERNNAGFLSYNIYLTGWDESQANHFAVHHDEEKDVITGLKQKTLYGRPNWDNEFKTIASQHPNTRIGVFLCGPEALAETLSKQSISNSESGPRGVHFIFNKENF
Chain of NADPH oxidase 4 (Homo sapiens) (Q9NPH5 whole entry, looked up): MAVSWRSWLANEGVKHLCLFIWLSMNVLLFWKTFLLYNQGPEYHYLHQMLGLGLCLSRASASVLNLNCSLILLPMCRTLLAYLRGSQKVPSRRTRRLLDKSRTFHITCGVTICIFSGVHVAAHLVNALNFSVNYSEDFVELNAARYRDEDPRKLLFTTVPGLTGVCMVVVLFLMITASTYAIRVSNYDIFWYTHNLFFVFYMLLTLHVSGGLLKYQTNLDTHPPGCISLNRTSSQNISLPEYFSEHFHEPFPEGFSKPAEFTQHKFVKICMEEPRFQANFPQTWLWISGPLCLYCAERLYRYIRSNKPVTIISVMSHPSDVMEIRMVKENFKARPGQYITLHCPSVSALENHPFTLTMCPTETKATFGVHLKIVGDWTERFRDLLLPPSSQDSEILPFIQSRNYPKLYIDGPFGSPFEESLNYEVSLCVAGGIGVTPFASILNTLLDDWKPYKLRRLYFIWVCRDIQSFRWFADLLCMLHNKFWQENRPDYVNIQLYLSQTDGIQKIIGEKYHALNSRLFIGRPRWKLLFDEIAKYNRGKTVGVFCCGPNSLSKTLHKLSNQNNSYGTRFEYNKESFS

On to `C=C(CCCC)/C(=C/C[C@H](OC(C)=O)c1ccc(CO)o1)c1cnc2ccccc2c1`, for which the z-score in [1] was -0.134 (inactive); in [3], 5.4 (inactive); in [4], 0.452 (inactive); in test [5] it was 0.435 (inactive); in [6], 0.136 (inactive); in test [7] it was 0.307. In addition, the figures for the z-score in test [8], in test [9] and in test [10] were -0.719 (inactive), -0.447 (inactive) and -0.582, respectively. Moreover, the composite z-score in test [2] worked out at 0.0557.

Turning to `CCOC(=O)C[C@H]1[C@H](OC(=O)c2ccccc2-c2ccccc2)[C@@H](NC(=O)c2ccc3ccccc3c2)c2cc(OCCCO)ccc2N1C(=O)c1ccc2ccccc2n1`, the z-score in test [1] is 0.0514 (inactive); in test [3], 4.5 (inactive); in test [4], 0.759 (inactive); in test [5], -0.62 (inactive); in test [6], 0.452 (inactive); in [7], -0.429. Besides, the z-score in test [8] is 0.349 (inactive); in test [9], 1.08 (inactive); in [10], 0.803. In addition, the composite z-score in test [2] was -0.193.

For `COCCCNC(=O)[C@@]1(CCC(=O)OC(C)(C)C)N=C(c2ccc(OCCCO)cc2)O[C@H]1c1ccccc1CN=[N+]=[N-]`, the z-score in [1] was 0.369 (inactive); in test [3] it was 23.2 (active); in test [4], 4.71 (inactive); in test [5], 1.35 (inactive); in test [6] it was 0.883 (inactive); in test [7], 0.0769. Moreover, the z-score is 1.95 (inactive) in test [8], 2.2 (inactive) in test [9] and 2.48 in [10]. The compound also registered a composite z-score in test [2] of 0.428.

For `[N-]=[N+]=NCc1ccccc1[C@@H]1OC(c2ccc(OCCCO)cc2)=N[C@]1(Cc1ccccc1)C(=O)N1CCCCC1`, the z-score in test [1] was 1.22 (inactive); in test [3], 21.5 (active); in [4], 4.66 (inactive); in [5] it was 1.78 (inactive); in test [6] it was 1.3 (inactive); in test [7], -0.205. Also, the z-score in test [8] is -0.84 (inactive); in test [9] it was 0.453 (inactive); in test [10], -1.26. Besides, in test [2], the composite z-score is 0.33.

As to `C=CC[C@]1(C(=O)N2CCOCC2)N=C(c2ccc(OCCCO)cc2)O[C@H]1c1ccccc1`, the z-score was 0.104 (inactive) in [1]; 11.3 (active) in test [3]; 1.09 (inactive) in test [4]; 0.492 (inactive) in test [5]; 0.471 (inactive) in [6]; -0.0044 in [7]. Besides, the values for the z-score in test [8], in [9] and in test [10] were -1.59 (inactive), 0.486 (inactive) and -0.921, respectively. For the same compound, the composite z-score in [2] was 0.302.

Consider `CN(C)C(=O)[C@@]1(CCC(=O)OC(C)(C)C)N=C(c2ccc(OCCCO)cc2)O[C@H]1c1ccccc1`, for which the z-score in test [1] was -0.249 (inactive); in test [3], 15.9 (active); in [4], 1 (inactive); in test [5] it was 1.34 (inactive); in [6] it was -0.976 (inactive); in test [7] it was 0.837. In addition, the z-score in [8] is -2.81 (inactive); in [9] it was -0.618 (inactive); in test [10], -0.698. In test [2], the composite z-score was 0.986.

`Cc1ccc(S[C@]2(C(=O)NCC(C)C)CC(=O)N(Cc3ccccc3Cl)[C@@H]2c2ccc(CO)cc2)cc1`: the z-score is -0.132 (inactive) in [1]; 1.14 (inactive) in test [3]; 0.61 (inactive) in test [4]; -0.23 (inactive) in test [5]; 0.0839 (inactive) in test [6]; 0.534 in [7]. Besides, the z-score is -1.85 (inactive) in [8], 0.717 (inactive) in [9] and -0.393 in test [10]. Besides, the composite z-score in test [2] is -0.188.

Turning to `CC(C)(C)N1CC=CC23O[C@@H]4/C=C\CCCOC(=O)C4[C@H]2C(=O)N(CCO)[C@@H]3C1=O` (stereo not given in full), the z-score in [1] is 0.583 (inactive); in [3], 0.806 (inactive); in [4], 1.01 (inactive); in test [5] it was 0.17 (inactive); in test [6], 0.603 (inactive); in [7] it was -0.495. Also, the figures for the z-score in test [8], in test [9] and in test [10] were 1.58 (inactive), 0.0377 (inactive) and 2.17, respectively. In addition, the composite z-score in test [2] was -0.552.

Turning to `C=C(C(=O)CC[C@H](OC(C)=O)c1ccc(OCCO)cc1)C(C)C`, the z-score in test [1] was 2.32 (inactive); in [3] it was 1.73 (inactive); in test [4], -0.266 (inactive); in test [5], -1.84 (inactive); in [6], -0.944 (inactive); in test [7], 0.823. In addition, the z-score in test [8] was -3.44 (inactive); in test [9], -1.75 (inactive); in test [10], -3.36. In test [2], this compound showed a composite z-score of 0.0004.

For the compound `CC(C)NC(=O)[C@@H]1c2ccccc2C(=O)N(Cc2ccccc2Cl)[C@H]1c1ccc(CO)cc1`, the z-score in [1] was 1.09 (inactive); in test [3] it was 2.67 (inactive); in [4] it was 1.05 (inactive); in test [5], 0.796 (inactive); in [6], 0.183 (inactive); in test [7] it was -0.469. The z-score was -0.444 (inactive) in test [8], 0.715 (inactive) in test [9] and 0.376 in test [10]. The compound also displayed a composite z-score in [2] of 0.509.

In the case of `COc1ccc([Si](C)(C)[C@@H]2[C@@H](CC(=O)N3CCC[C@H]3CO)O[C@]3(C(=O)N(C)c4c(Br)cc(C)cc43)[C@H]2C)cc1`, the z-score is -0.674 (inactive) in [1]; 5.59 (inactive) in test [3]; 0.576 (inactive) in [4]; 0.405 (inactive) in test [5]; 0.768 (inactive) in test [6]; -0.415 in [7]. In addition, the z-score in test [8] is 1.73 (inactive); in [9], 1.17 (inactive); in [10] it was 3.69. Besides, in test [2], the composite z-score was -0.251.

In the case of `CC(C)c1ccc(NN2C(C(O)c3cccc(O)c3)C=CC3C(=O)N(c4ccccc4)C(=O)C32)cc1` (stereo not given), the z-score is -0.833 (inactive) in [1]; 8.05 (active) in test [3]; 1.14 (inactive) in test [4]; 1.5 (inactive) in test [5]; 1.64 (inactive) in test [6]; -0.83 in [7]. Besides, the z-score in test [8] was -2.01 (inactive); in test [9], -5.51 (inactive); in [10], -4.13. In [2], this compound had a composite z-score of 0.0523.

Turning to `CO[C@H]1O[C@H](CO)[C@@H](OC(=O)Nc2ccc3c(c2)OCO3)[C@H](OC(=O)Nc2ccccc2)[C@H]1OC(=O)Nc1ccccc1`, the z-score in test [1] is -0.495 (inactive); in test [3] it was 4.11 (inactive); in [4], 0.777 (inactive); in test [5], 0.756 (inactive); in test [6], 0.421 (inactive); in test [7], 0.258. In addition, the z-score in test [8] was -6.93 (inactive); in test [9], -0.649 (inactive); in [10] it was -2.08. Besides, the composite z-score in test [2] was 0.227.

(Values after PubChem BioAssay.)
